# Experimental data from PubChem BioAssay (NCI).
# The panel holds about 83,000 compounds, 20% with a hit somewhere; the sample as a whole holds those more often.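 Cells were grown in 96-well plates and exposed to the test compound at a single concentration for 48 hours; results are reported as percent growth, with values below 10 considered active.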 Values without a mark were called inactive. Active and inactive are the calls of the source.
# Legend:
# Test in all cases: NCI-60 one-dose screen, 48 h (100 = growth as untreated, 0 = no growth, -100 = all killed)
# Settings in all cases: 10 µM unless noted
# [1] = test system: HCT-15 colon
# [2] = test system: HT29 colon
# [3] = test system: SNB-75 CNS
# [4] = test system: SNB-19 CNS
# [5] = test system: U251 CNS
# [6] = test system: PC-3 prostate
# [7] = test system: SK-MEL-5 melanoma
# [8] = test system: UACC-62 melanoma
# [9] = test system: SK-MEL-28 melanoma
# [10] = test system: SK-MEL-2 melanoma
# [11] = test system: EKVX NSCLC
# [12] = test system: SN12C renal
# [13] = test system: UO-31 renal
# [14] = test system: TK-10 renal
# [15] = test system: ACHN renal
# [16] = test system: CAKI-1 renal
# [17] = test system: A498 renal
# [18] = test system: CCRF-CEM leukemia
# [19] = test system: MOLT-4 leukemia
# [20] = test system: LOX IMVI melanoma
SMILES,growth [1],growth [2],growth [3] [%],growth [4] [%],growth [5],growth [6],growth [7],growth [8],growth [9],growth [10] [%],growth [11],growth [12] [%],growth [13],growth [14],growth [15],growth [16] [%],growth [17],growth [18],growth [19],growth [20]
Cn1ccc2c3c(ccc21)CC3=O,105%,116%,97.7,105,111%,110%,115%,99.1%,112%,126,103%,106,107%,124%,111%,92.3,92.6%,111%,88.9%,
COc1ccc2cc(-c3ccc(NC(C)=O)c(=O)o3)ccc2c1,100%,87.9%,97.4,94.1,96%,89.1%,102%,94.8%,104%,98.6,106%,102,77.6%,97.4%,98.7%,89.7,85%,93.1%,90.9%,
O=C1Nc2ccccc2/C1=C\c1nc(-c2ccccc2)n2ccccc12,80.2%,91.6%,79.6,103,89.6%,87.4%,89.7%,78.3%,113%,94.2,74.1%,96.2,79.8%,84.2%,71.1%,76.5,119%,84.1%,88.1%,
Cc1ccc(S(=O)(=O)N2CCCC2CO)cc1 (stereo not given),95%,88.5%,68.1,98.9,98.1%,75.6%,98.4%,104%,163%,96.3,101%,101,94.2%,101%,89.3%,85.6,65.7%,68.5%,98.8%,
CCOC(=O)c1nc(Nc2ccc(NC(=O)Nc3ccc(F)cc3)cc2)c2ccccc2n1,100%,106%,78.7,98,103%,103%,93.9%,101%,105%,103,97.4%,99.4,81%,120%,102%,91.1,62%,109%,98.5%,
CN(C)C1CCN(Cc2ccc(NC(=O)c3cncc(C#Cc4cnc(N)c5ncccc45)c3)cc2C(F)(F)F)CC1,53.2%,19.3%,127,97.8,-51.5% (active),80.6%,50.6%,91.5%,-53.9% (active),79.9,93.5%,93.1,89.3%,128%,-90.9% (active),78.4,85.2%,4.13% (active),24.7%,
O=C(CCCCCCN1CC(=O)N2[C@H](c3cc(Br)cs3)c3[nH]c4ccccc4c3C[C@H]2C1=O)NO,96.9%,50.7%,26.2,41.1,33.3%,46.9%,27%,12%,27.7%,50,75.4%,53.7,39.6%,32%,47.8%,43.7,58.6%,23.9%,9.39% (active),
Clc1ccc(Nc2nnc(COc3ccccc3)c3ccccc23)cc1,4.45% (active),1.32% (active),13.1,22,-12.7% (active),-0.2% (active),-96.1% (active),-27.7% (active),4.73% (active),,6.53% (active),17,-12.3% (active),-17.5% (active),3.37% (active),15.4,-17.3% (active),1.06% (active),-32.6% (active),-62% (active)
CC(=O)Nc1nc2ccc(NS(=O)(=O)c3cccc4c(N(C)C)cccc34)cc2[nH]1,72.9%,63%,31,52.3,70.2%,60.2%,21.5%,27.3%,57.9%,80.8,75.9%,69.8,68.4%,102%,75.7%,42.7,2.64% (active),47.9%,59.4%,
Cc1ccc(C2=Nc3c(N)ncnc3NC(c3ccc4c(c3)OCO4)C2)cc1 (stereo not given),34.6%,14.1%,53.5,73.2,46.9%,62.5%,33.3%,48.5%,58%,61.8,83.2%,96.8,60.9%,84.5%,74.3%,56.6,55.4%,-39.4% (active),49.3%,
Cn1c(-c2ccc(Br)cc2)c(O)c(=O)c2c(F)cccc21,23.9%,36.6%,92.2,52.8,34.3%,105%,54.2%,37.6%,67.2%,87.1,56%,68.8,26.3%,42.4%,37%,47.9,62.3%,94.1%,99%,
C=CCn1c(SCC(=O)NCc2cc(C)c(O)c(C)c2)nc2ccc(Cl)cc2c1=O,95.6%,102%,67.5,99.7,102%,96.1%,93.2%,81.9%,109%,101,111%,107,74.6%,113%,98.9%,112,106%,86.3%,81.6%,
CN1CCN(c2ccc(NC(=O)c3cncnc3Nc3ccc(OCc4ccccn4)c(Cl)c3)cc2)CC1,-44.4% (active),-14.8% (active),59.8,69.6,2.96% (active),61%,47.2%,-69.9% (active),-86% (active),21.6,85.6%,59.2,-72.1% (active),92.4%,51.8%,64.2,67.2%,11.2%,8.56% (active),
C/C(=C(/c1ccc(Cl)cc1)c1ccc(OCCN2CCCC2)cc1)c1ccc(Cl)cc1,42.1%,9.33% (active),115,85.8,68.6%,66.4%,82.4%,93.9%,92.8%,93.9,90.7%,85.5,65.7%,94.6%,104%,88.5,97.9%,61.7%,62.9%,
C#CCOc1ccc2ncnc(Nc3cccc(NC(=O)C=C)c3)c2c1,71.1%,42.7%,60.5,73.9,73.1%,82.2%,77.5%,64.1%,86.3%,70.8,51.6%,65.3,41.3%,45.2%,45.8%,45.5,47.7%,79.9%,60.6%,
